Measured values: PubChem BioAssay (NCATS)
Results filed as inconclusive are left out. Active and inactive are the calls of the source. Calls follow the shape of the dose curve; as a rule, active = well fitted inhibition curve with a large enough effect; inconclusive = small, poorly fitted or top-dose-only effect; inactive = flat fitted curve, though single readings scatter.

System: CP191
Assay: qHTS profiling for inhibitors of Plasmodium falciparum proliferation (AID 504749); also: nearly all actives have a fitted effect of over 60% in size;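 as to activity, negative = inhibition: 0% = DMSO vehicle and full inhibition = artemisinin control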
Details: P. falciparum in erythrocytes, SYBR Green DNA, 72 h; series mostly up to 28.7 µM; activity, negative = inhibition: at the top concentration
Method in brief: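 Parasite proliferation within erythrocytes, 72 h exposure. Endpoint: SYBR Green I fluorescence after overnight lysis at room temperature. Controls: 0.29 uM artemisinin, DMSO.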
Potency is read from the fitted curve at half-maximal effect.

Row | Compound | activity, negative = inhibition | Potency
1 | NC(=O)N1c2ccccc2CC(=O)c2ccccc21 | 0.723% (inactive) | –
2 | CNS(=O)(=O)Cc1ccc2[nH]cc(CCN(C)C)c2c1 | -3.34% (inactive) | –
3 | CCCc1cc(C(N)=S)ccn1 | -3.14% (inactive) | –
4 | CCCN[C@H]1CCc2nc(N)sc2C1 | 5.45% (inactive) | –
5 | COc1ccc(C(=O)CC(=O)c2ccc(C(C)(C)C)cc2)cc1 | 1.89% (inactive) | –
6 | CC(C)Cn1cnc2c(N)nc3ccccc3c21 | -18.9% (inactive) | –
7 | Nc1nc(N)nc(-c2cc(Cl)ccc2Cl)n1 | -14.4% (inactive) | –
8 | OC(Cn1cncn1)(Cn1cncn1)c1ccc(F)cc1F | -3.2% (inactive) | –
9 | CC(C)OC(=O)C(C(=O)OC(C)C)=C1SC=CS1 | -8.53% (inactive) | –
10 | NCCCC(O)(P(=O)(O)O)P(=O)(O)O | 2.87% (inactive) | –
11 | CC1=CC(=O)c2ccccc2C1=O | 4.34% (inactive) | –
12 | Nc1ccc(S(=O)(=O)Nc2ccccn2)cc1 | -22.1% [at 12.8 µM] (inactive) | –
13 | Cc1noc(NS(=O)(=O)c2ccc(N)cc2)c1C | -6.2% (inactive) | –
14 | O=c1cc(O)c(Cl)c[nH]1 | 0.238% (inactive) | –
15 | Cn1nnc2c(C(N)=O)ncn2c1=O | -9.18% (inactive) | –
16 | CNC1CCCN(c2c(F)cc3c(=O)c(C(=O)O)cn(C4CC4)c3c2OC)C1 (configuration not stated) | -5.94% (inactive) | –
17 | C#CCN[C@@H]1CCc2ccccc21 | 9.36% (inactive) | –
18 | COc1cc(NCc2ccc3nc(N)nc(N)c3c2C)cc(OC)c1OC | – | 251 nM (active)
19 | N[C@@H](C(=O)N[C@@H]1C(=O)N2C(C(=O)O)=C(Cl)CS[C@H]12)c1ccccc1 | 8.46% (inactive) | –
20 | CN(C)CCc1c[nH]c2ccc(CS(=O)(=O)N3CCCC3)cc12 | -8.43% (inactive) | –
21 | C[C@]12C=CC(=O)C=C1CC[C@@H]1[C@@H]2C(=O)C[C@@]2(C)[C@H]1CC[C@]2(O)C(=O)CO | 4.18% (inactive) | –
22 | Nc1[nH]c(=O)ncc1F | -9.55% [at 12.8 µM] (inactive) | –
